Test results published in PubChem BioAssay (NCATS).
Inconclusive results are not listed. Entries that show only a call come without a potency. Calls of active or inactive are those of the source. Unless noted, calls follow the shape of the dose curve; as a rule, active = well fitted curve in the direction sought with a large enough effect; inconclusive = small, poorly fitted or top-dose-only effect, or another doubt; inactive = no such curve, though single readings can be large; an effect the other way counts as inactive or inconclusive.

Experiments:
[1] = target: Cytochrome P450 3A4 (Homo sapiens) (UniProt P08684); assay: qHTS Assay for Activators of Cytochrome P450 3A4 (AID 885); also: nearly all actives have a fitted effect of over 65% in size
In short: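 Human CYP3A4 (20 nM) with Luciferin-PPXE at 25 uM (its KM) in 200 mM KPO4; 10 min compound preincubation, then NADPH regeneration and 60 min reaction at RT. Luciferin read by luminescence; normalized to 57 uM ketoconazole full inhibition.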

[2] = Confirmation and Secondary Assay for Modulators of Hemoglobin Beta Chain Splicing at IVS2 654 locus (AID 910);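 also: HeLa cells stably carrying EGFP split by mutant beta-globin IVS2-654 intron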
In short: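 HeLa cells stably expressing EGFP interrupted by β-globin IVS2-654 intron, seeded overnight in Opti-MEM/2% FCS, then treated 2 days at 37 °C. Restored splicing read as total peak GFP intensity per well by laser scanning cytometry (488 nm excitation, 500–520 nm emission); 500 nM antisense PNA as control.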

[3] = Confirmation and Secondary Assay for Modulators of Hemoglobin Beta Chain Splicing at IVS2 705 locus (AID 930);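 also: HeLa cells stably expressing the EGFP-705 splicing reporter; GFP fluorescence per well restored by corrected splicing of the IVS2-705 intron in EGFP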
In short: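 HeLa EGFP-705 reporter; 500 cells/well, o/n 37C 5% CO2; cpd 2 d; 488 ex/500-520 em laser scan; total peak GFP intensity/well. Ref: 500 nM […] antisense PNA.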

[4] = qHTS Assay for Lipid Storage Modulators (AID 1519; calls by dose curve); conditions: Drosophila S3 cells, BODIPY lipid droplet/cell ratio, laser cytometry, cells loaded with oleic acid; for activity change, negative = inhibition: at 57.5 µM (top of the series)
In short: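 Cells seeded at 5,000 per well were treated with compounds over a concentration series and loaded with oleic acid (400 uM, as added). Lipid droplet fluorescence (488 nm excitation, 500-530 nm channel) was read by laser-scanning cytometry and normalized to 20 uM Triacsin C.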

[5] = target: Ubiquitin carboxyl-terminal hydrolase 1 (Homo sapiens) (UniProt O94782); assay: Inhibitors of USP1/UAF1: Pilot qHTS (AID 504865);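 also: rhodamine fluorescence freed from ubiquitin-rhodamine substrate followed over time; top concentration of the series differs between compounds; nearly all actives have a fitted effect of over 35% in size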
In short: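 USP1/UAF1 complex (1nM) preincubated with compound 15 min at room temperature, then Ub-Rho substrate (150nM final) added. Fluorescence read kinetically at 480/540 nm, 6 reads every 60 seconds. Buffer: 50mM HEPES pH 7.8, 0.5mM EDTA, 0.1 mg/ml BSA, 1mM TCEP, 0.01% Tween-20.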

[6] = measured here: cell count channel max response
[7] = measured here: lipid channel max response

Cytochrome P450 3A4 (Homo sapiens), sequence (P08684 whole entry, looked up): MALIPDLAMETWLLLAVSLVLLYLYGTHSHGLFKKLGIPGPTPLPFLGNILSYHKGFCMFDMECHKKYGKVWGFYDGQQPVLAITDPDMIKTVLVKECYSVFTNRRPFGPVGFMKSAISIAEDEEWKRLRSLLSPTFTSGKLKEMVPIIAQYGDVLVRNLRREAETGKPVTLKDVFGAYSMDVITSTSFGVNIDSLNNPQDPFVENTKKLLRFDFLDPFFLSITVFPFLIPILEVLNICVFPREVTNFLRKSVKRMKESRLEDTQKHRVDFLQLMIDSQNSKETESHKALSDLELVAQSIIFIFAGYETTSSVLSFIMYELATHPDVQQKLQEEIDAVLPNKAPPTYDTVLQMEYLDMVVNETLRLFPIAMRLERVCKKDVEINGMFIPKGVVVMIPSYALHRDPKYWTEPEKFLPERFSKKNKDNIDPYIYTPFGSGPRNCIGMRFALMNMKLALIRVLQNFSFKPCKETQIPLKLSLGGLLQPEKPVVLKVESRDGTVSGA
Ubiquitin carboxyl-terminal hydrolase 1 (Homo sapiens), sequence (O94782 whole entry, looked up): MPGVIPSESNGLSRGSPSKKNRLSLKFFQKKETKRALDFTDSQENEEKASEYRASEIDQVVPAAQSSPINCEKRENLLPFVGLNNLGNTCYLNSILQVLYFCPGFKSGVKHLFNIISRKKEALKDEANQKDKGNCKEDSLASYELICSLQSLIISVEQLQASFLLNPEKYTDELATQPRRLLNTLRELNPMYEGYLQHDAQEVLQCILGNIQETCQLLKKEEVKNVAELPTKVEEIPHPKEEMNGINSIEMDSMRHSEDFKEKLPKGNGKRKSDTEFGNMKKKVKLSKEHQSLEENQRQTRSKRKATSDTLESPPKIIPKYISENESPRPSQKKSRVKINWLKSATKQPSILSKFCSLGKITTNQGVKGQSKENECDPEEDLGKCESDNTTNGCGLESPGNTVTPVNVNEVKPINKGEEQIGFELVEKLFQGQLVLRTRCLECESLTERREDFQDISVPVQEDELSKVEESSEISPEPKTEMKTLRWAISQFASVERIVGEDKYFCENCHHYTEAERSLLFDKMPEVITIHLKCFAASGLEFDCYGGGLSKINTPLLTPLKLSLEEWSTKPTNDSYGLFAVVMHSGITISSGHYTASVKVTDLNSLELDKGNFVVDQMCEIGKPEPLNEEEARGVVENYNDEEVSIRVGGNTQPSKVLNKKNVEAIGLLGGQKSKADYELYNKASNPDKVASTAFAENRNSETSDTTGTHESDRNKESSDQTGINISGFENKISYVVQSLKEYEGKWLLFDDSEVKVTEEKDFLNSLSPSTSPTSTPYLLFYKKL

SMILES	Potency [1]	Potency [2]	Potency [3]	activity change, negative = inhibition [4]	max response [4, 6] [%]	max response [4, 7] [%]	Potency [5]
C[C@@H]1CCC2[C@](C)(CO)C(O)CC[C@@]2(C)[C@@]12CC[C@](CO)(CCO)O2 (stereo not given in full)	inactive	inactive	inactive	5.37% (inactive)	11.4	17.7	inactive
CC1(C)C[C@@H]2C(=O)CCC3O[C@@]3(C)CCC21 (stereo not given in full)	inactive	inactive	inactive	3.76% (inactive)	20.7	26.4	inactive
CC1(C)CC2C1CCC1(C)OC2(C)CCC1O (stereo not given)	inactive	inactive	inactive	2.02% (inactive)	12.1	15.9	inactive
CC12CCC3C(=CCc4cc(O)ccc43)C1CCC2=O (stereo not given)	inactive	inactive	inactive	5.72% (inactive)	-12.9	-6.28	inactive
COC(=O)CC1C(C)(C)C(OC(C)=O)C2CC3=C4CC(=O)OC(c5ccoc5)[C@]4(C)CCC3[C@@]1(C)C2=O (stereo not given in full)	inactive	inactive	inactive	-5.96% (inactive)	14.6	10	inactive
O=C(CCc1ccc(O)cc1)c1c(O)cc(O)cc1O[C@H]1OC(CO)C(O)C(O)C1O (stereo not given in full)	inactive	inactive	inactive	6.17% (inactive)	25.3	27.2	inactive
O=C(NC1CCCCC1)NC1CCCCC1	inactive	inactive	inactive	9.61% (inactive)	16.8	30.7	inactive
CC(=O)OC1CC2C(C)(C)C(O)C=C[C@@]2(C)C2CC[C@@]3(C)C(c4ccoc4)OC(=O)C4OC43[C@]12C (stereo not given in full)	inactive	inactive	inactive	8.59% (inactive)	21.3	29.9	inactive
CC(=O)C1CCC2C3CC(C)C4=CC(=O)CC[C@@]4(C)C3C(O)C[C@@]12C (stereo not given in full)	inactive	inactive	inactive	8.05% (inactive)	8.18	24.3	inactive
O=C(/C=C/c1ccccc1)c1ccc(O)cc1	inactive	inactive	inactive	4.07% (inactive)	-2.42	2.04	inactive
CC1CC2C3CCC4=CC(=O)C=C[C@]4(C)[C@@]3(Cl)C(O)C[C@]2(C)C1(OC(=O)c1ccco1)C(=O)CCl (stereo not given in full)	inactive	inactive	inactive	12.6% (inactive)	-6.79	6.32	inactive
O=c1cc(-c2ccc(O)cc2)oc2cc(O)ccc12	inactive	inactive	inactive	10.6% (inactive)	-4.61	5.18	inactive
CC1(C)OC2CC3C4CC(F)C5=CC(=O)C=C[C@@]5(C)[C@@]4(F)C(O)C[C@@]3(C)[C@]2(C(=O)CO)O1 (stereo not given in full)	inactive	inactive	inactive	3.9% (inactive)	10.6	16.5	inactive
CC(=O)OC1C(=O)[C@@]2(C)C(O)CC3OC[C@]3(OC(C)=O)C2C(OC(=O)c2ccccc2)[C@]2(O)CC(OC(=O)C(O)C(NC(=O)c3ccccc3)c3ccccc3)C(C)=C1C2(C)C (stereo not given in full)		inactive	inactive	-3.78% (inactive)	1.34	-0.503	inactive
CC(C)C(C)/C=C/C(C)C1CCC2C3=CCC4CC(=O)CC[C@@]4(C)C3CC[C@]21C (stereo not given in full)		inactive	inactive	5.02% (inactive)	-0.92	5.16	inactive
NCC1O[C@@H](OC2C(N)C[C@H](N)[C@@H](O[C@H]3OC(CO)C(O)C(N)C3O)C2O)C(O)C(O)C1O (stereo not given in full)		inactive	inactive	12.1% (inactive)	13.1	29.6	inactive
CCOC(=O)C(CCc1ccccc1)NC(C)C(=O)N1C(C(=O)O)CC2CCCC21 (stereo not given)		inactive	inactive	8.81% (inactive)	13.5	25.8	inactive
COc1ccc(-c2coc3cc(O)ccc3c2=O)c(OC)c1	inactive	inactive	inactive	-0.403% (inactive)	3.06	3.26	inactive
C=C1C(=O)OC2CC1C(OC(C)=O)CC(C)=CCCC(C)=CCC[C@@]2(C)O (stereo not given in full)	inactive	inactive	inactive	-0.0283% (inactive)	10.1	14.3	inactive
CC1(C)C2(Cl)C(Cl)C(Cl)C(Cl)(C(Cl)Cl)C1(Cl)C2Cl (stereo not given)		inactive	inactive	3.3% (inactive)	3.76	3.86	inactive
